Source: PubChem BioAssay (NCATS)
Values joined by “and” are separate entries in the source; they are usually repeats but may differ in a detail not shown here. Identical values can stand only once. Inconclusive results are not listed. Where a structure was tested more than once in an assay, its records may differ in their call. Active and inactive are the calls of the source. Unless noted, calls follow the shape of the dose curve; as a rule, active = well fitted curve in the direction sought with a large enough effect; inconclusive = small, poorly fitted or top-dose-only effect, or another doubt; inactive = no such curve, though single readings can be large; an effect the other way counts as inactive or inconclusive. Non-standard residues stand in square brackets, D forms with d. Residues, ends and D or L forms follow the SMILES beside them.

Tests used:
[1] = target: Cytochrome P450 1A2 (Homo sapiens) (UniProt P05177); assay: p450-cyp1a2 (AID 410; calls by dose curve; also: potency is read from the fitted curve at half-maximal effect;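 as to activity change, negative = inhibition: -100% = full effect of reference inhibitor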)
Sequence of Cytochrome P450 1A2 (Homo sapiens) (P05177 whole entry, looked up): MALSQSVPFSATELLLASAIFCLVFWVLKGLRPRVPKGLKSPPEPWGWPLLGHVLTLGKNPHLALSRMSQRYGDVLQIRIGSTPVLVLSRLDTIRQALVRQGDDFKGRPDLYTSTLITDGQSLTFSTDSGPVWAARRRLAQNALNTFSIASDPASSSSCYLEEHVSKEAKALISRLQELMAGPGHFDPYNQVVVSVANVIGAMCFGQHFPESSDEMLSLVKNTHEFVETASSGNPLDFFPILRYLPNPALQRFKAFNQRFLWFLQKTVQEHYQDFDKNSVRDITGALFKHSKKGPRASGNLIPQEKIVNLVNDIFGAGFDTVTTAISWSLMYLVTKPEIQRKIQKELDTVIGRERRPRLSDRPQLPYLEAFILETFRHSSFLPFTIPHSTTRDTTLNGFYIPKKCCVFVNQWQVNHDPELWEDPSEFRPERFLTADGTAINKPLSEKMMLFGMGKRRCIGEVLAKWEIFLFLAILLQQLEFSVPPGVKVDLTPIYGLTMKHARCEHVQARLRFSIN
Method in brief: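 20nM CYP1A2 with 100uM Luciferin-ME (at Km) in 100mM KPO4; compound preincubated 10 min, NADPH regeneration added, 60 min at room temperature. Luciferin quantified by luminescence after detection reagent; normalized to 57 uM furafylline.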

[2] = target: Glucocorticoid receptor (Homo sapiens) (UniProt P04150); assay: GR-GFP Redistribution (AID 450;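 active = compounds whose dose series gives a full or clear partial fitted curve of increased nuclear translocation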; also: potency is read from the fitted curve at half-maximal effect); conditions: U2OS GR-GFP nuclear translocation, laser cytometry, 2 h
Sequence of Glucocorticoid receptor (Homo sapiens) (P04150 whole entry, looked up, the tested form may be a part): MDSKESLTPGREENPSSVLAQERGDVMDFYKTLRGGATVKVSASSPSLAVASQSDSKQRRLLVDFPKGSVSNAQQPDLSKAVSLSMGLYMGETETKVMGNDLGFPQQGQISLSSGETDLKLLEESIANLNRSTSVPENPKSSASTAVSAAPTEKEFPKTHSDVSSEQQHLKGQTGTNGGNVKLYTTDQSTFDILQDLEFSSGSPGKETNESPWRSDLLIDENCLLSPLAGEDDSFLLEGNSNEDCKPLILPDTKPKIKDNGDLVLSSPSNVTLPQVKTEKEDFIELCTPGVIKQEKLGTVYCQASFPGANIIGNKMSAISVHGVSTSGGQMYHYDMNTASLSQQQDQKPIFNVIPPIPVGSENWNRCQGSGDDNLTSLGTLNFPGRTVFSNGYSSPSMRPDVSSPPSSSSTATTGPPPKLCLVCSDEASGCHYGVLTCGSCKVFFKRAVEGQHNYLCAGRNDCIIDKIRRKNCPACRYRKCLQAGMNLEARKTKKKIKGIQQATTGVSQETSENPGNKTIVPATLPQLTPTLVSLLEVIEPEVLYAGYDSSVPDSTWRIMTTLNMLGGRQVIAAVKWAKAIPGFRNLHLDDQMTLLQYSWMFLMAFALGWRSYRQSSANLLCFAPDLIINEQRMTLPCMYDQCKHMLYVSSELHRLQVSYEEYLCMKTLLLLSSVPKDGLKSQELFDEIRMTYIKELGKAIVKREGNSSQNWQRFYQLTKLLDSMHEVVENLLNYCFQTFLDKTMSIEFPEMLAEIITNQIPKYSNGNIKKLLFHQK

[3] = target: Glucocorticoid receptor (Homo sapiens) (UniProt P04150); assay: GR-EFC Redistribution (AID 451; calls by dose curve; also: potency is read from the fitted curve at half-maximal effect); conditions: CHO-K1 GR-EFC translocation, beta-gal luminescence, 2 h
Method in brief: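 Translocation of GR-ED fusion to nuclear EA restores b-gal, read by luminescence after 1 h room-temperature detection. Engineered CHO-K1 biosensor cells, 1,000/well, exposed 2 h at 37 C to titrations up to 46 uM final.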

[4] = target: Mitogen-activated protein kinase 10 (Mus musculus) (UniProt Q61831); assay: JNK3 AlphaScreen Assay (AID 530; active = well fitted curve in either direction with a large enough effect, not every such curve was filed as active;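 also: kinase came from lysate of stimulated human HepG2 cells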; also: potency is read from the fitted curve at half-maximal effect)
Method in brief: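 Compound titrations were preincubated 15 minutes at room temperature with substrate, antibody and pre-activated JNK3-containing HepG2 lysate. Reactions were started with 10 uM ATP and stopped with EDTA-containing bead buffer for AlphaScreen detection.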

[5] = target: 3',5'-cyclic-AMP phosphodiesterase 4B (Homo sapiens) (UniProt Q07343); assay: qHTS Assay for Inhibitors of PDE-IV (AID 607; active = well fitted activation curve with a large enough effect in the main read-out, with a control signal flat, not every such curve was filed as active; also: % of control where 0% means no effect)
Sequence of 3',5'-cyclic-AMP phosphodiesterase 4B (Homo sapiens) (Q07343 whole entry, looked up): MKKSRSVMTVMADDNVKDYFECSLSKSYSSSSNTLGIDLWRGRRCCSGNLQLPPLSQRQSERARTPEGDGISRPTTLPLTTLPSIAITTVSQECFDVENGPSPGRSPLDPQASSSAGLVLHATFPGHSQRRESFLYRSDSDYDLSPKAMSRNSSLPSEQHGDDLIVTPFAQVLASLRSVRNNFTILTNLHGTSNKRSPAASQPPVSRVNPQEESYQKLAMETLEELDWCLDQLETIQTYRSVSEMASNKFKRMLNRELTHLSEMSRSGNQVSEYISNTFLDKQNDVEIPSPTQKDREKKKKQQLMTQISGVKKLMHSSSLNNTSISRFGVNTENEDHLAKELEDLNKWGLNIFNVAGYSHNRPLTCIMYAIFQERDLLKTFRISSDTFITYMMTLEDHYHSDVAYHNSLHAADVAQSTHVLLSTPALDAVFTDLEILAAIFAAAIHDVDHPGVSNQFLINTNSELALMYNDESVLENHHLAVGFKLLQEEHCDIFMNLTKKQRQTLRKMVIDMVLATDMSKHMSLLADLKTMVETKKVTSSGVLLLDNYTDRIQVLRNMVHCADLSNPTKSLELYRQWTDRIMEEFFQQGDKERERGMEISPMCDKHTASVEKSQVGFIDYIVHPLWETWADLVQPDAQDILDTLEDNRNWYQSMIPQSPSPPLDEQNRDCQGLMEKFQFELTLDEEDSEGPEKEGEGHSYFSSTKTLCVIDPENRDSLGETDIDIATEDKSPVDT
Method in brief: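 Live HEK293 cells with a modified cyclic nucleotide-gated (CNG) channel report intracellular cAMP via membrane-potential dye fluorescence (ex 535/em 590 nm). Endogenous PDE-IV was targeted. Compounds were tested at up to 22.9 uM final; RO 20-1724 100 uM served as control.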

[6] = target: Ubiquitin carboxyl-terminal hydrolase 1 (Homo sapiens) (UniProt O94782); assay: Inhibitors of USP1/UAF1: Pilot qHTS (AID 504865);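 also: rhodamine fluorescence freed from ubiquitin-rhodamine substrate followed over time; top concentration of the series differs between compounds; % is scaled to controls: 0 for no effect and ±100 for the full control effect; nearly all actives have a fitted effect of over 35% in size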
Method in brief: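 Kinetic fluorescence assay: 1nM USP1/UAF1, 15 min compound preincubation, then 150nM Ub-Rho; 480/540 nm.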

[7] = target: DNA dC->dU-editing enzyme APOBEC-3G (Homo sapiens) (UniProt Q9HC16); assay: qHTS for inhibitors of Vif-A3G interactions: Validation (AID 588379); also: 0% is about no effect
Sequence of DNA dC->dU-editing enzyme APOBEC-3G (Homo sapiens) (Q9HC16 whole entry, looked up): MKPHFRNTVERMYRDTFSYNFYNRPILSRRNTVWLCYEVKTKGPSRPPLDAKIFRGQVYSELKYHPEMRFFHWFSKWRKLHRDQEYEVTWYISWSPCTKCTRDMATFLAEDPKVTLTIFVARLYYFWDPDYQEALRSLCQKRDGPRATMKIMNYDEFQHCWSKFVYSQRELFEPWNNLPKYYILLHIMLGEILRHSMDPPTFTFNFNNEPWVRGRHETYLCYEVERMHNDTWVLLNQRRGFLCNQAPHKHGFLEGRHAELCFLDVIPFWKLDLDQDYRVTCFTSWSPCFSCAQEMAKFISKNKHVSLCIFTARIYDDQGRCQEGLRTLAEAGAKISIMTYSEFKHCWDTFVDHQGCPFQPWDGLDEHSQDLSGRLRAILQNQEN
Method in brief: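 HeLa cells stably expressing Vif and A3G-eYFP, 700 cells/well, incubated overnight at 37 deg C, then exposed to compound overnight at 37 deg C. Inhibition of Vif-mediated degradation read as increased yellow fluorescence (Ex 488/Em 500-530) by laser-scanning cytometry.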

[8] = test system: Zika virus NS2B-NS3 protease; assay: Primary screen GU AMC qHTS for Zika virus inhibitors (AID 1347154);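 also: 0% = no-inhibitor control and -100% = no-enzyme control; nearly all actives have a fitted effect of over 70% in size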
Method in brief: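 Fluorogenic AMC-substrate cleavage by noncovalent NS2B-NS3 protease complex (25 nM, pH 8.0 Tris buffer with Tween 20) followed for 15 minutes at room temperature (~20% conversion). Percent inhibition from ex340/em450 signal change, fitted by 4-parameter Hill equation.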

[9] = Primary qHTS for small molecule stabilizers of the endoplasmic reticulum resident proteome: Secreted ER Calcium Modulated Protein (SERCaMP) assay (AID 1508630); also: % is scaled to controls: 0 for no effect and ±100 for the full control effect
Method in brief: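 GLuc-SERCaMP-expressing SH-SY5Y cells, pretreated 16 h with compound, are challenged with thapsigargin to empty ER calcium stores; after 4 h, coelenterazine is added directly to the medium and luminescence is imaged.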

[10] = AP1 Signaling Pathway (AID 357; active = well fitted curve in either direction with a large enough effect, not every such curve was filed as active;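 also: ME-180 reporter cells stimulated with EGF at its EC50 level; % is scaled to controls: 0 for no effect and ±100 for the full control effect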); conditions: ME-180 AP-1-bla reporter, EGF-induced, beta-lactamase ratio, 5 h
Method in brief: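 Read-out was the 460nm/530nm emission ratio (excitation 405nm) after CCF4 loading for 2.5 hours at room temperature. Cells carried an AP-1-driven beta-lactamase reporter, were stimulated with EC50 EGF plus compound for 5 hours, and AC50 values came from titrations.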

[11] = NFAT Signaling Pathway (AID 444; active = well fitted curve in either direction with a large enough effect, not every such curve was filed as active;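 also: carbachol stimulus at about its EC50 of 1 µM final; % is scaled to controls: 0 for no effect and ±100 for the full control effect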); conditions: Jurkat NFAT-bla M1, carbachol, beta-lactamase ratio, 5 h; at 38 µM (top of the series)
Method in brief: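 Read-out: CCF4 FRET ratio (460 nm/530 nm) after 1 h RT dye loading, used for %activity and AC50 from titration series. Cells: Jurkat NFAT-β-lactamase/M1 line, treated with compound plus 1 uM carbachol for 5 h, 37 °C.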

[12] = Stat Signaling Pathway (AID 446; active = well fitted curve in either direction with a large enough effect, not every such curve was filed as active;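 also: ME-180 cervical cancer cells given 40 pM IL-6 alongside compound; SIE-controlled beta-lactamase reporter measured as 460/530 nm FRET emission ratio; % is scaled to controls: 0 for no effect and ±100 for the full control effect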); conditions: ME-180 (cervical carcinoma) SIE beta-lactamase reporter, IL-6 stimulated, 5 h
Method in brief: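 IL-6/STAT signaling read in ME-180 cells via an SIE beta-lactamase reporter. Stimulus was 40 pM IL-6 (its AC50) for 5 hrs, so both activation and inhibition register.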

[13] = target: Guanine nucleotide-binding protein G(i) subunit alpha-1 (Homo sapiens) (UniProt P63096); assay: qHTS Assay for Inhibitors of RGS12 GoLoco Motif Activity (Green Fluorophore) (AID 879);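 also: 0% = labeled peptide with Gαi1 and full inhibition = labeled peptide alone without protein; negative values mean loss of peptide binding seen as reduced polarization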
Sequence of Guanine nucleotide-binding protein G(i) subunit alpha-1 (Homo sapiens) (P63096 whole entry, looked up): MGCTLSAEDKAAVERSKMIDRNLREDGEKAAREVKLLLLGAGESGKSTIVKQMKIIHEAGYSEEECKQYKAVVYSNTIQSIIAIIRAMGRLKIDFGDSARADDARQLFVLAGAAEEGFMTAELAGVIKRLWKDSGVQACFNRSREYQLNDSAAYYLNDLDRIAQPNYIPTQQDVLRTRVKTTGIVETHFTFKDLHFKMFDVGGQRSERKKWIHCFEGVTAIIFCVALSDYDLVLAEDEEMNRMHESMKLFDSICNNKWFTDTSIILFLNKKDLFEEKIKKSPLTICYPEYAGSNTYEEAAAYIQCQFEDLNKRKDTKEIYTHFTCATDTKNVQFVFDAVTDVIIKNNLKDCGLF
Method in brief: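 Fluorescence polarization assay: 50 nM Gαi1 with 10 nM FITC-labeled RGS12 GoLoco peptide in 10 mM Tris pH 7.5, 150 mM NaCl, 0.1 mM GDP, 0.05% NP40, 10 min at room temperature with compound.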

[14] = target: Cytochrome P450 2D6 (Homo sapiens) (UniProt P10635); assay: qHTS Assay for Inhibitors and Substrates of Cytochrome P450 2D6 (AID 891); also: nearly all actives have a fitted effect of over 60% in size; also: potency is read from the fitted curve at half-maximal effect
Sequence of Cytochrome P450 2D6 (Homo sapiens) (P10635 whole entry, looked up): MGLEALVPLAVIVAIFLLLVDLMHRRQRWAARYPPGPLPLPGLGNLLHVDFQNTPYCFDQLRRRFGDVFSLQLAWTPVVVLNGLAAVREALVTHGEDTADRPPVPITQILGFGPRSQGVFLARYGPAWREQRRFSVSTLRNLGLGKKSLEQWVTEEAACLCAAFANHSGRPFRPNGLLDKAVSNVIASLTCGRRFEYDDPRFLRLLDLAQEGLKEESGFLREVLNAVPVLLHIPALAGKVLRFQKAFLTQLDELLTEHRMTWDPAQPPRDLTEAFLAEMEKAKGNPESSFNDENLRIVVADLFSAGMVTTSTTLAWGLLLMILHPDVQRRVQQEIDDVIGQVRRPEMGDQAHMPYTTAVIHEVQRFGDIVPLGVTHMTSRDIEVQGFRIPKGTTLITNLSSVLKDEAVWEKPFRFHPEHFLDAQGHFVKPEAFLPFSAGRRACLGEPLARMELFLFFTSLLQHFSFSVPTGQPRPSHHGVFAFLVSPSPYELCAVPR
Method in brief: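 Human CYP2D6 (5 nM) with 30 uM Luciferin-ME EGE (at Km) in 100 mM KPO4, compound preincubated 10 min, then NADPH regeneration system for 60 min at room temperature. Luciferin read by luminescence; normalized to 1.43 uM quinidine.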

[15] = target: Pyruvate kinase (Leishmania mexicana) (UniProt Q27686); assay: qHTS Validation Assay for Inhibitors of Leishmania Mexicana Pyruvate Kinase (AID 945);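 also: 0% = DMSO only neutral control wells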
Sequence of Pyruvate kinase (Leishmania mexicana) (Q27686 2-499 E452W): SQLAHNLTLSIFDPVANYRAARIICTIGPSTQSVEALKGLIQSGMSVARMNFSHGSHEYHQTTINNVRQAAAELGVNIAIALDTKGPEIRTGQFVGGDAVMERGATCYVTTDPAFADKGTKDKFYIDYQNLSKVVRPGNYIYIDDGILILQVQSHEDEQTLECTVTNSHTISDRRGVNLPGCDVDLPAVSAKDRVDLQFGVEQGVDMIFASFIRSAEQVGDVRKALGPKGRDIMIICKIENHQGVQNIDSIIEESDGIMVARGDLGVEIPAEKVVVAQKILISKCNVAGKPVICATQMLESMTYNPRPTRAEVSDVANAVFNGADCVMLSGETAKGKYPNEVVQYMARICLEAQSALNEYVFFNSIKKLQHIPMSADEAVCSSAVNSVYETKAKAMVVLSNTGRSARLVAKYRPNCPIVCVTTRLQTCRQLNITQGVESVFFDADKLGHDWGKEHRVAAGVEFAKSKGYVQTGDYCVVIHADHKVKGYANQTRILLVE
Method in brief: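 An endpoint luciferase assay: 0.2 nM LmPYK E451W turns over 0.5 mM PEP with 0.1 mM ADP for 1 h at room temperature, pH 7.2, before PKLight addition. Values are normalized to DMSO-only wells.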

[16] = target: Alpha-galactosidase A (Homo sapiens) (UniProt P06280); assay: Counterscreen for Glucocerebrosidase Inhibitors: qHTS Assay for Human alpha-Galactosidase at pH 4.5 (AID 992); also: 0% is about no effect
Sequence of Alpha-galactosidase A (Homo sapiens) (P06280 whole entry, looked up): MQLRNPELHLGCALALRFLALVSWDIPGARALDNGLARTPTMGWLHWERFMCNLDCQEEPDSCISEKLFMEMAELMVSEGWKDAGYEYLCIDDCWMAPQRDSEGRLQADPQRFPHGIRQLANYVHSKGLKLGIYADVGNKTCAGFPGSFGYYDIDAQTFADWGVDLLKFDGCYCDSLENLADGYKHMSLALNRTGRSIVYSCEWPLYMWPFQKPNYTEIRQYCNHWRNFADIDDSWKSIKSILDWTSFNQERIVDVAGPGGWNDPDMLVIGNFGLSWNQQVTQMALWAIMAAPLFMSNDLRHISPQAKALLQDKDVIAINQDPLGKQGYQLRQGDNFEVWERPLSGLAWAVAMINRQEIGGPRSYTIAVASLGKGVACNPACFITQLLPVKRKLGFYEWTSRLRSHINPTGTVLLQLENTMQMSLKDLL
Method in brief: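 Read-out is 4-methylumbelliferone fluorescence (365 nm excitation, 440 nm emission) after a pH 10 NaOH/glycine stop. Reactions held 2 nM enzyme and 80 uM substrate at pH 4.5 for 20 min at room temperature.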

[17] = target: alpha-glucosidase (Oryza sativa, rice) (UniProt Q653V4); assay: Counterscreen for Glucocerebrosidase Inhibitors: qHTS Assay for Rice alpha-Glucosidase at pH 5.0 (AID 997);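 also: 0% = full activity with enzyme and -100% = basal without enzyme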
Method in brief: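 Rice alpha-glucosidase (4 nM final) with 400 uM 4-methylumbelliferyl-alpha-D-glucopyranoside in citrate buffer pH 5.0, 20 min at room temperature, stopped at pH 10; fluorescence 365/440 nm, compounds 0.7 nM–77 uM, AC50 from Hill fits.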

[18] = target: Cytochrome P450 3A4 (Homo sapiens) (UniProt P08684); assay: qHTS Assay for Activators of Cytochrome P450 3A4 (AID 885); also: nearly all actives have a fitted effect of over 65% in size
Method in brief: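 Quantitative HTS format: compounds preincubated with 20nM human CYP3A4 and Luciferin-PPXE substrate at KM, reaction started by NADPH regeneration, stopped after 60 min, luciferase luminescence read 20 min later.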

[19] = target: Cytochrome P450 2C19 (Homo sapiens) (UniProt P33261); assay: qHTS Assay for Inhibitors and Substrates of Cytochrome P450 2C19 (AID 899); also: nearly all actives have a fitted effect of over 60% in size; also: potency is read from the fitted curve at half-maximal effect
Sequence of Cytochrome P450 2C19 (Homo sapiens) (P33261 whole entry, looked up): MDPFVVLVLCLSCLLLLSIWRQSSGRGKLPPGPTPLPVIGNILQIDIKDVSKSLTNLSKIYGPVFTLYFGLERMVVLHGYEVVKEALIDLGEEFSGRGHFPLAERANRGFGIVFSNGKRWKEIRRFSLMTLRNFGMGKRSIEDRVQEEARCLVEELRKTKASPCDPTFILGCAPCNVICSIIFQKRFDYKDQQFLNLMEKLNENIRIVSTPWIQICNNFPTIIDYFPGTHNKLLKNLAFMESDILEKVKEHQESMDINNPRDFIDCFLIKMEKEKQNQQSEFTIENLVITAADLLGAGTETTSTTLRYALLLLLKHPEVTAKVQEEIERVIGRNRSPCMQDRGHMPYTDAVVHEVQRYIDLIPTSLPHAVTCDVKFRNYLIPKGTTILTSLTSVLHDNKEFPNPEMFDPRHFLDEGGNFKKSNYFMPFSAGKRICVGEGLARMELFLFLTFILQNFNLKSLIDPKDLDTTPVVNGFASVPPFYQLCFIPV
Method in brief: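 5nM enzyme + 10uM Luciferin-H EGE (=KM), 50mM KPO4; cpd pin-transferred, 10 min 37C; NADPH regen, 60 min 37C; stopped w/ luciferin detection reagent, 20 min; luminescence. Normalized to 57uM ketoconazole (AC100).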

CC(C)[C@@H]1C(=O)N(S(C)(=O)=O)[C@H]2CCN(C(=O)/C=C\CN3CCCCC3)[C@@H]12
inactive: Potency [1] | Potency [2] > 46 µM | Potency [3] > 46 µM | Potency [4] | Potency [5] | Potency [6] | Potency [7] | Potency [8] | Potency [9]

CCCCC[C@H](O)CC(=O)CCc1ccc(O)c(OC)c1
inactive: Potency [8] | Potency [9]

CC/C=C\C/C=C\C/C=C\C/C=C\C/C=C\CCCCCC(=O)O
inactive: activity change, negative = inhibition [8] -1.57% [at 6.83 µM] | activity change, negative = inhibition [9] -17.3% [at 3.88 µM]

C=CCN1CCc2cc(O)c(O)cc2[C@H](c2ccccc2)C1
active: Potency [14] 398 nM
inactive: activity change, negative = inhibition ([10]; at 38 µM (top of the series)) -3.34% | Potency [1] | activity change, negative = inhibition [11] -18.1% | activity, negative = inhibition ([12]; at 38 µM (top of the series)) -21% | Potency [2] > 46 µM | Potency [4] | Potency [5] | outcome [13] | Potency [15] | outcome [16] | outcome [17] | Potency [7] | Potency [8] | Potency [9]

CC(=O)[C@H]1[C@H](C#N)C[C@H]2[C@@H]3CC=C4C[C@@H](O)CC[C@]4(C)[C@H]3CC[C@@]21C
inactive: activity change, negative = inhibition ([10]; at 17.2 µM (top of the series)) 5.31% | activity, negative = inhibition ([12]; at 17.2 µM (top of the series)) 2.76% | Potency [2] > 20.6 µM | Potency [8] | Potency [9]

c1ccc2cc(C3=NCCN3)ncc2c1
active: Potency [1] 501 nM
inactive: Potency [2] > 46 µM | Potency [3] > 46 µM | Potency [4] | Potency [5] | Potency [6] | Potency [7] | Potency [8] | Potency [9]

CC(C)=CCC/C(C)=C/CC/C(C)=C/CO
inactive: Potency [18] | Potency [6] | Potency [7] | Potency [8] | Potency [9]

CO[C@@]12C[C@@H](COC(=O)c3cncc(Br)c3)CN(C)[C@H]1Cc1cn(C)c3cccc2c13
active: Potency [1] 5.01 µM and 15.8 µM and 39.8 µM | Potency [14] 39.8 nM and 2.5 nM and 20 nM | Potency [19] 6.31 µM
inactive and 3.16 µM (active): Potency [4]
inactive: activity change, negative = inhibition ([10]; at 17.2 µM (top of the series)) -12% | activity, negative = inhibition ([12]; at 17.2 µM (top of the series)) -10.5% | Potency [2] > 20.6 µM and > 46 µM | Potency [3] > 20.6 µM and > 46 µM | Potency [18] | Potency [7] | Potency [8] | Potency [9]

COc1ccc2c(c1)c(CC(=O)N1CCOCC1)c(C)n2C(=O)c1ccc(Cl)cc1
inactive: activity change, negative = inhibition ([10]; at 38 µM (top of the series)) -8.4% | activity change, negative = inhibition [11] 2.03% | activity, negative = inhibition ([12]; at 38 µM (top of the series)) -6.17% | Potency [2] > 46 µM | Potency [3] > 46 µM | Potency [5] | outcome [13] | Potency [18] | Potency [14] | Potency [19] | Potency [15] | outcome [16] | outcome [17] | Potency [7] | Potency [8] | Potency [9]
active: Potency [1] 12.6 µM and 25.1 µM

CCOC(OCC)P(=O)(O)CCCNCc1ccc(Cl)c(Cl)c1
inactive: Potency [1] | Potency [2] > 46 µM | Potency [3] > 46 µM | Potency [4] | Potency [6] | Potency [7] | Potency [8] | Potency [9]

COc1cc([C@@H]2c3cc4c(cc3C(O[C@@H]3O[C@@H]5CO[C@@H](c6cccs6)OC5[C@H](O)[C@H]3O)C3COC(=O)[C@@H]32)OCO4)cc(OC)c1O (some centres undefined)
inactive: Potency [8] | Potency [9]

CSCC[C@H](C=O)NC(=O)[C@H](CC(C)C)NC(=O)[C@H](CC(C)C)NC(C)=O (Ac-Leu-Leu-[dM]-aldehyde)
inactive: Potency [1] | Potency [2] > 46 µM | Potency [3] > 46 µM | Potency [4] | Potency [5] | Potency [6] | Potency [7] | Potency [8] | Potency [9]

C[C@H]1C=C2C=C[C@H](C)[C@H](CC[C@@H]3C[C@@H](O)CC(=O)O3)[C@H]2[C@@H](OC(=O)[C@@H](C)CCO)C1
inactive: Potency [3] > 46 µM | Potency [4] | Potency [18] | Potency [7] | Potency [8] | Potency [9]
active: Potency [1] 31600 nM

N[C@H](Cc1ccccc1)C(=O)O
inactive: Potency [8] | Potency [9]

CC#CCOC(=O)c1c(C)nc2sc3c(c2c1N)CC[C@@H](O)C3
active: Potency [1] 398 nM and 25.1 nM
inactive: activity change, negative = inhibition ([10]; at 38 µM (top of the series)) -15.6% | activity change, negative = inhibition [11] -25.8% | Potency [2] > 46 µM | Potency [3] > 46 µM | Potency [5] | outcome [13] | Potency [18] | Potency [14] | Potency [19] | Potency [15] | outcome [16] | outcome [17] | Potency [7] | Potency [8] | Potency [9]

CCCCC[C@H](O)/C=C/[C@@H]1[C@@H](CCCCCCC(=O)O)[C@@H](O)C[C@H]1O
inactive: activity change, negative = inhibition ([10]; at 17.2 µM (top of the series)) 8.11% | activity, negative = inhibition ([12]; at 17.2 µM (top of the series)) 2.03% | activity change, negative = inhibition [8] 8.46% [at 6.83 µM] | activity change, negative = inhibition [9] -7.27% [at 3.88 µM]
